ssDAF-12 act – S. stercoralis DAF-12 activation, primary screen | HEK293 ssDAF-12/GRIP1 lit1-tk-luc reporter, luminescence; % of 3 µM dafachronic acid response | activation, % at 6.8 µM | 370,000 compounds, 1% hits | AID 652126;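 active means activation above the mean over all tested compounds plus 3 SD, cut at about 0.9% in these data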;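 further: 0% = DMSO-only wells and 100% = 3 µM delta7-dafachronic acid wells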
hcDAF-12 act – activates DAF-12 receptor from parasite H. contortus. activation, % at 6.8 µM. 370,000 compounds, 1.4% hits. HEK293 hcDAF-12 lit1-tk-luc reporter, luminescence; 0% DMSO, 100% Δ7-dafachronic acid;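 active means activation above the mean of all tested compounds plus 3 SD, cut at about 5.5% in these data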;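 further: 100% = response to 3 µM Δ7-dafachronic acid high control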
DAX1 inh-1 – NR0B1 (DAX1) inhibition | P51843 | HEK293 Gal4-DAX1 luciferase reporter, luminescence | inhibition, % at 6.75 µM | 340,000 compounds, 0.99% hits;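 active means inhibition above the mean over all tested compounds plus 3 SD, cut at about 4.2% in these data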;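 further: 0% = DAX1-transfected cells with DMSO and 100% = empty-vector control cells with DMSO; inhibition shows as a rise in luminescence from relieved DAX1 repression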
Wee1 degr inh – blocks degradation of human Wee1 kinase; reporter increase, % at 5 µM; 220,000 compounds, 1.2% hits; P30291; AID 1321; HeLa Luc-Wee1K328M stability, luciferase luminescence; 100% = proteasome inhibitor MG132 effect;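 active means activation above the mean of all tested compounds plus 3 SD, set per screening run, cut at about 8.8% in these data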;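 further: cells exposed to compound for 20 h before luminescence read; 0% = DMSO alone and 100% = MG132 at 30 µM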
Target sequence (P30291 whole entry K328M): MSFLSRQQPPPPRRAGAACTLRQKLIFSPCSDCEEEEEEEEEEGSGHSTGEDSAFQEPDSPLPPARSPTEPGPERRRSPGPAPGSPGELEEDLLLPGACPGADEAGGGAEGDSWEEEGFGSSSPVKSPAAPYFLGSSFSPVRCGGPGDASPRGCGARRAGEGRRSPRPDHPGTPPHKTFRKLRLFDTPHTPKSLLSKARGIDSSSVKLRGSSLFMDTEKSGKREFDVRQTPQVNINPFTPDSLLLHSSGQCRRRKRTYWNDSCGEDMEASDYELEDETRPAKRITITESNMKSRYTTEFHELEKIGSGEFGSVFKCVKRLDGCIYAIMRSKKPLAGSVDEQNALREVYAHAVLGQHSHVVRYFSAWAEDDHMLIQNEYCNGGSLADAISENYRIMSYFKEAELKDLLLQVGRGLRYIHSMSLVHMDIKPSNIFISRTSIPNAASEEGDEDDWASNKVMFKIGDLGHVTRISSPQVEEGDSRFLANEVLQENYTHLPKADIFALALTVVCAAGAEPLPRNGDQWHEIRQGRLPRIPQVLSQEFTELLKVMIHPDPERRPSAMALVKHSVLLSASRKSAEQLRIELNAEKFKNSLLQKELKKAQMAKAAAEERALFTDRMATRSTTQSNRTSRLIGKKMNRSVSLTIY
DAX1 inh-2 – inhibitors of DAX1 repression of SF-1 activated StAR promoter; inhibition, % at 6.8 µM; 370,000 compounds, 1.1% hits; HEK293T StAR-luciferase reporter, SF-1/DAX-1 repression relief;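 active means inhibition above the mean over all tested compounds plus 3 SD, cut at about 3.6% in these data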;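 further: 0% = DAX-1 cells with DMSO and 100% = cells lacking DAX-1 with DMSO; higher inhibition means more luminescence from relief of DAX-1 repression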
hgDAF-12 ag – activates the H. glycines DAF-12 receptor ligand-binding domain; activation, % at 6.8 µM; HEK293 GAL4-hgDAF12 UAS-luciferase reporter, agonist luminescence; normalized to butyrate control; 370,000 compounds, 1.8% hits;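 active means activation above a cutoff set at the mean of all screened compounds plus 3 SD, cut at about 10% in these data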;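 further: 0% = DMSO wells and 100% = sodium butyrate wells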
Active calls of the source: *; . = not tested or not shown. Shown are actives, neighbours in structure and some others; about 4.6% of the full set was active somewhere.

SMILES	ssDAF-12 act	hcDAF-12 act	DAX1 inh-1	Wee1 degr inh	DAX1 inh-2	hgDAF-12 ag
O=C(COC(=O)Cn1cnc2ccccc2c1=O)Nc1ccc(Cl)c(C(F)(F)F)c1	1.5*	-1.2	0.7	-0.3	-0.1	-3.2
Cc1noc(C)c1NC(=O)N(C)C[C@H]1OCCCC[C@@H](C)Oc2ccc(NC(=O)c3ccccc3)cc2C(=O)N([C@H](C)CO)C[C@@H]1C	-1.0	-1.1	0.5	.	-0.2	0.1
CCCCNS(=O)(=O)/C=C/c1ccc(OC)cc1CNC(=O)OC(C)(C)C	0.2	-2.1	.	.	-0.6	-0.8
Cc1cccc(NC(=O)c2cc([N+](=O)[O-])ccc2Cl)c1O	0.5	6.3*	0.6	1.3	-1.9	7.4
COc1ccc(NC(=S)N2CCC(c3ccccc3)C2)cc1 (configuration not stated)	-0.1	4.2	1.4	.	2.3	11.9*
COc1ccc(-c2nc3ccc(C)cn3c2Cc2ccc(C)cc2)cc1OC	-0.3	-2.0	.	.	-0.7	1.1
CC1(C(=O)Nc2cccc3ccccc23)CCN1C(=O)C1(c2ccccc2)CCCC1 (configuration not stated)	-1.3	0.6	.	.	-1.0	-1.2
CCc1cc2c(N=Nc3c(O)[nH]c4ccccc34)ncnc2s1	0.1	5.2	0.3	-0.3	0.5	-1.3
CCOC(=O)CN1C(=O)S/C(=C/c2ccc(O)c([N+](=O)[O-])c2)C1=O	-1.9	1.3	5.9*	2.3	-0.7	-0.6
Cc1ccc2c(c1)Oc1ccc([N+](=O)[O-])cc1C(=O)N2	0.1	6.1*	-0.9	-1.4	-0.5	2.4
CC1(C(=O)NCCc2ccccc2)Cc2c(-c3ccccc3)ccnc2O1 (configuration not stated)	-1.0	-0.7	.	.	0.1	-1.3
COCCN1C(=O)COc2ccccc2C1C(=O)NCc1ccccc1 (configuration not stated)	-1.1	0.6	.	.	0.3	-1.4
Cc1ccc(N(CC(=O)N/N=C/c2cccc(Br)c2)S(C)(=O)=O)cc1	1.4*	3.5	-0.2	1.5	-0.1	4.2
O=C(COC(=O)/C=C/c1cccc(Cl)c1)NC1CCCC1	-0.5	1.0	0.1	.	2.8	0.4
Cc1ccc(NC(=O)C2OCCc3ccccc32)cc1C (configuration not stated)	-0.8	2.5	1.9	0.2	2.2	11.0*
O=C(Nc1ccccc1)c1cc(C2CCCCN2C(=O)CCc2ccccc2)on1 (configuration not stated)	-1.2	1.1	.	.	0.0	3.6
CCOC(=O)C1(C)CCCN(C(=O)c2c(-c3ccccc3)noc2C)C1 (configuration not stated)	-1.1	-1.1	.	.	-0.4	0.5
CC(C)CNC(=S)NC(=O)c1ccc(Cl)cc1Cl	-0.9	0.7	-1.1	0.2	0.4	5.2
O=C(c1ccc(CS(=O)(=O)c2ccccc2)o1)N1CCOCC1	-0.4	-0.7	5.6*	-0.1	0.9	3.5
NS(=O)(=O)c1ccc2nc(NC(=O)c3ccc4ncsc4c3)sc2c1	.	.	-0.8	.	.	.
CC1CCCN(C(=S)Nc2ccc(Nc3ccccc3)cc2)C1 (configuration not stated)	1.3*	1.3	.	-2.3	2.4	10.7*
Cc1ccc(C)c(OCC(=O)Nc2cccc(C(=O)O)c2)c1C	-1.6	0.1	0.1	0.0	1.1	3.2
Cc1ccc(NC(=O)CN2CCC(NC(=O)Cc3ccccc3)CC2)c(C)c1	1.2*	-1.1	2.2	0.1	-0.2	1.8
COC(=O)[C@@]1(Cc2ccccc2)[C@H]2C(=O)N(C)C(=O)[C@H]2[C@H]2CN=C(SCc3ccc(C)cc3)N21	-0.8	-0.3	-0.2	.	-0.1	3.7
CCCCCNC(=O)C(c1ccc(-c2ccccc2)cc1)n1c(=O)c(-c2cc3ccccc3[nH]2)nc2ccccc21 (configuration not stated)	1.2*	6.0*	.	.	1.7	6.0
SMILES	ssDAF-12 act	hcDAF-12 act	DAX1 inh-1	Wee1 degr inh	DAX1 inh-2	hgDAF-12 ag
Cc1cc(C)cc(C(=O)NCCC(=O)N2CCC3(CC2)NCCc2[nH]cnc23)c1	-1.6	-0.1	0.5	.	3.9*	0.2
O=C(c1cscn1)N1CCC(Oc2cccnc2)CC1	-1.4	0.4	.	.	-0.1	-3.9
O=C(O)CCN1C(=O)c2ccc(NC(=O)COc3ccccc3)cc2C1=O	-0.6	-0.4	0.1	.	0.2	-1.7
CC(C)CN(CC(C)C)c1nnc(N)s1	-0.7	-2.2	5.9*	-1.5	0.2	-2.1
CCOC(=O)c1ccccc1NC(=O)CSc1nc2ccccc2c(=O)n1CCCN1CCOCC1	-1.0	0.0	-1.1	.	0.1	0.8
FC(F)(F)c1nnc(N2CCN(c3ccc(Cl)cc3)CC2)s1	-2.0	-2.8	5.2*	0.1	-0.3	-0.5
O=C(CSc1ccc2nnc(CCNC(=O)c3ccccc3)n2n1)NCc1ccco1	-0.5	-0.9	0.1	.	3.9*	-0.9
COc1ccccc1C(=O)NNC(=S)NC(=O)c1sc2ccccc2c1Cl	0.9	6.1*	0.3	1.9	1.0	3.6
Oc1ccccc1C1=Nc2nc3ccccc3n2C(c2ccccc2)C1 (configuration not stated)	0.8	4.4	1.1	5.2	1.7	13.1*
CCOC1CCCc2oc(-c3ccc(OC)cc3)c(C#CCCO)c21 (configuration not stated)	-0.8	-1.8	.	.	0.5	0.5
Cc1ccc(-c2cc(C(=O)NC3CCCC3)no2)cc1	-0.1	2.5	0.7	.	2.7	12.8*
COc1ccc(S(=O)(=O)N(C)C[C@H]2Oc3ccc(NC(=O)c4ccncc4)cc3C(=O)N([C@H](C)CO)C[C@@H]2C)cc1	2.6*	-1.2	-0.6	.	0.9	-0.7
O=C(Nc1ccccc1)Nc1ccc(F)cc1F	-1.5	0.1	-0.2	4.4	0.6	3.3
O=C(CN1CCCCC1CO)c1ccc(OC(F)F)cc1 (configuration not stated)	-1.8	-0.7	4.5*	-2.1	-0.2	0.0
O=C(Nc1ccccc1)C1Cc2ccccc2CN1C(=O)c1ccco1 (configuration not stated)	1.0*	6.3*	2.6	-1.2	2.6	12.7*
CC(=O)Nc1ccc(NC(=O)CCCc2c[nH]c3ccccc23)cc1	-1.1	0.0	5.0*	-0.6	0.0	-1.3
Nc1nc(SCC(=O)Nc2ccc(OCc3ccccc3)cc2)n[nH]1	-0.6	0.0	5.2*	0.6	-0.2	6.6
C[n+]1cn(/N=C/c2ccccc2)c2ccccc21	-1.4	5.8*	-1.3	-0.9	0.1	-1.0
N#Cc1ccccc1NC(=S)NC(=O)c1cccs1	0.9	6.0*	1.8	.	3.5	10.4
CC(C)(C)c1ccc(C(=O)NC(=O)CSc2n[nH]c(N)n2)cc1	-0.6	1.4	0.1	.	1.9	0.8

High-throughput results: PubChem BioAssay, The Scripps Research Institute Molecular Screening Center
